The record followed here is PubChem BioAssay (EPA / NIEHS).

Assay [1] in a line: ATG_PXRE_CIS: Attagene CIS-FACTORIAL HepG2 Assay for human Pregnane X Receptor Element (PXRE) (AID 2282957). The note with it: HepG2 Attagene CIS-FACTORIAL PXRE reporter, mRNA; actives raise or lower the signal. In a few lines:
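Transfect HepG2 with MRTUs (cis promoter elements); dose chemical, incubate 24 h; isolate RNA, RT with oligo(dT), PCR, 6-FAM label, HpaI cut, CE. Gain/loss fit vs DMSO.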

The nature of assay [2]: ATG_PPRE_CIS: Attagene CIS-FACTORIAL HepG2 Assay for human Peroxisome Proliferator-activated Response Element (PPRE) (AID 2282958). The note with it: HepG2 PPRE cis-element reporter, Attagene transcription factor profiling; actives raise or lower the signal. In a few lines: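 Measured endpoint: PPRE-controlled reporter mRNA, detected by RT-PCR and capillary electrophoresis fluorescence, from transiently transfected HepG2 cells 24 h after dosing. Curves fitted in both directions using DMSO baseline.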

Assay [3] is described as follows: ATG_RORE_CIS: Attagene CIS-FACTORIAL HepG2 Assay for human RAR-related Orphan Receptor Element (RORE) (AID 2282959). Conditions: HepG2 Attagene cis-factorial RORE reporter, mRNA; actives raise or lower the signal. In a few lines:
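Transiently transfected HepG2 reporter cells were treated 24 h. Reporter transcripts were detected by RT-PCR and capillary electrophoresis, with bidirectional fitting against DMSO.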

Assay [4] is described as follows: ATG_Sox_CIS: Attagene CIS-FACTORIAL HepG2 Assay for human SRY-box transcription factor (SOX) (AID 2282960). Conditions: HepG2 Attagene cis-factorial SOX reporter, mRNA; actives raise or lower the signal. In a few lines:
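Gain- or loss-of-signal endpoint, fitted bidirectionally with DMSO as negative control. Based on reporter mRNA from transfected HepG2 cells harvested 24 h post-treatment and quantified via RT-PCR and capillary electrophoresis.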

Assay [5] deals with Transcription factor Sp1 (Homo sapiens) (UniProt P08047). The assay is described as follows: ATG_Sp1_CIS: Attagene CIS-FACTORIAL HepG2 Assay for human Specificity Protein 1 (Sp1) (AID 2282961). Conditions: HepG2 Sp1 cis-reporter transcription, actives raise or lower the signal. The procedure, abridged: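 Endpoint reflects endogenous Sp1 transcriptional activity, not an exogenous fusion protein: HepG2 cells with transfected cis-regulated reporters, 24 h dosing, RT-PCR/capillary electrophoresis mRNA read-out, DMSO-normalised bidirectional fit.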
Transcription factor Sp1 (Homo sapiens), sequence (P08047 whole entry, looked up, the tested form may be a part): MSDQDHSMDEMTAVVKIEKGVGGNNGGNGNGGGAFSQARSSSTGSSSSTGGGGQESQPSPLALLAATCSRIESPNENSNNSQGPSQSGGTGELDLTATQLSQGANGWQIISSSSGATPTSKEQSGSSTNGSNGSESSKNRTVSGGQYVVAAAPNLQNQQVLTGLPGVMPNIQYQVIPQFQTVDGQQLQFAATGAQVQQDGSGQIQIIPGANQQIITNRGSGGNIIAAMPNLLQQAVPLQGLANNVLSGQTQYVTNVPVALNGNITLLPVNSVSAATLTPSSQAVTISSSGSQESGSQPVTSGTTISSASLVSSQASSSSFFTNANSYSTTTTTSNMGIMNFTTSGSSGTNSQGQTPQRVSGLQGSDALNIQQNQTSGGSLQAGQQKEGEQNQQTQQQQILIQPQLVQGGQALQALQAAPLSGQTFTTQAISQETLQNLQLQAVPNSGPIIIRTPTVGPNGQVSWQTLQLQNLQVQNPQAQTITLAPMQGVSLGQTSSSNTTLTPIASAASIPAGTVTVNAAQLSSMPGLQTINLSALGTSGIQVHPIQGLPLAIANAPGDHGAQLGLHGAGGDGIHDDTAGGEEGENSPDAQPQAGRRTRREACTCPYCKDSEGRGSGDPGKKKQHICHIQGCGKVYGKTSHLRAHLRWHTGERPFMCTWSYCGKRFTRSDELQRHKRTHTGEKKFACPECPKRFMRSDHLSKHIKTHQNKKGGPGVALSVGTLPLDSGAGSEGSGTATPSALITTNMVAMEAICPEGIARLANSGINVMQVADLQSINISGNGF

Assay [6] is described as follows: ATG_SREBP_CIS: Attagene CIS-FACTORIAL HepG2 Assay for human Sterol Regulatory Element Binding (SREBP) (AID 2282962). The note with it: HepG2 Attagene cis-factorial SREBP reporter, mRNA; actives raise or lower the signal. The procedure, abridged: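 HepG2 cells transiently transfected with multiplexed cis-element reporter units report endogenous transcription factor activity. After 24 h of chemical exposure, reporter mRNA was quantified by RT-PCR, 6-FAM labelling, HpaI digestion and capillary electrophoresis; bidirectional fits used DMSO as baseline.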

Assay [7] has as its target Signal transducer and activator of transcription 3 (Homo sapiens) (UniProt P40763). The assay is described as follows: ATG_STAT3_CIS: Attagene CIS-FACTORIAL HepG2 Assay for human Signal Transducer and Activator of Transcription 3 (STAT3) (AID 2282963). Conditions: HepG2, Attagene cis-factorial STAT3 reporter transcription; actives raise or lower the signal. In a few lines: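 Endogenous STAT3-responsive cis-element activity was read in transiently transfected HepG2 cells after 24 h treatment. Reporter transcripts were quantified via RT-PCR and capillary electrophoresis, with DMSO as negative control and bidirectional curve fitting.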

Assay [8] is described as follows: ATG_TA_CIS: Attagene CIS-FACTORIAL HepG2 Assay for human TA Basal Promoter (AID 2282964). The note with it: HepG2 Attagene CIS-factorial TA basal promoter reporter; actives raise or lower the signal. In a few lines: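 Transient MRTU transfection of HepG2 preceded 24 h compound exposure. Reporter mRNA levels were then read by RT-PCR with capillary electrophoresis, and this background-control endpoint was fitted bidirectionally to DMSO.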

Assay [9] can be described thus: ATG_TCF_b_cat_CIS: Attagene CIS-FACTORIAL HepG2 Assay for human T-Cell-Factor with beta-catenin (TCF/b-cat) (AID 2282965). Conditions: HepG2 TCF/beta-catenin cis-reporter transcription, actives raise or lower the signal. In a few lines:
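Endogenous transcription factor activity is captured through cis-promoter reporter constructs transiently introduced into human HepG2 liver cells. Induced reporter mRNA is measured after 24 h and fitted bidirectionally relative to DMSO.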

Assay [10] is described as follows: ATG_TAL_CIS: Attagene CIS-FACTORIAL HepG2 Assay for human TAL Basal Promoter (AID 2282966).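 Also: background control endpoint measuring basal TAL promoter reporter mRNA not a specific factor.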 Conditions: HepG2 Attagene cis-factorial TAL promoter reporter; actives raise or lower the signal. In a few lines:
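Fluorescence of labelled reporter cDNA fragments, resolved by capillary electrophoresis, gave the readout. Human HepG2 liver cells carried transiently transfected cis-element reporter units and were treated for 24 hours; activity was fitted bidirectionally against DMSO.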

The source made the active and inactive calls. The calls were made as follows: active = hit-call score of the fitted dose curve at least 0.9, where 1 is the maximum; inactive = score below 0.9.

The AC50 is the midpoint of the concentration-response curve, whichever way the signal moves.

Signal transducer and activator of transcription 3 (Homo sapiens), sequence (P40763 whole entry, looked up): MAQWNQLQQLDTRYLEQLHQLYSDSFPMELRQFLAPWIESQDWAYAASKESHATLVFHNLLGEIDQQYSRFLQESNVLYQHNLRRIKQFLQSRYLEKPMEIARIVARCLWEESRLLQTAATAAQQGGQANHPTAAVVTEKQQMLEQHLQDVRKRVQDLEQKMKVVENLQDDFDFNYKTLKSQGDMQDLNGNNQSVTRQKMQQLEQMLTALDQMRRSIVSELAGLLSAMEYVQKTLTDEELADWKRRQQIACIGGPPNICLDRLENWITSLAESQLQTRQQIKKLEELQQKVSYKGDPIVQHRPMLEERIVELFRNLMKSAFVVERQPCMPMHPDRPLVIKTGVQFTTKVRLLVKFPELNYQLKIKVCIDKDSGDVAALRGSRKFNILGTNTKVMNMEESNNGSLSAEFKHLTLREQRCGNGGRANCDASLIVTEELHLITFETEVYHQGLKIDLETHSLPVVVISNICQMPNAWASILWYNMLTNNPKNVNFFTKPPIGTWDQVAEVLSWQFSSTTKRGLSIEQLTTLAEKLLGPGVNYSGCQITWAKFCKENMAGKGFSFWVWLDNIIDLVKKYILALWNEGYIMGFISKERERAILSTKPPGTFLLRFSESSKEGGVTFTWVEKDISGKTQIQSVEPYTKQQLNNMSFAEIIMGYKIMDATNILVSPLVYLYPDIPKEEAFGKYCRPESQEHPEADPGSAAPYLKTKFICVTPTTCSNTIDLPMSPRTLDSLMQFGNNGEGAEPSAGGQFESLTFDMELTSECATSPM

For `CCOC(=O)CC(SP(=O)(OC)OC)C(=O)OCC` (centres undefined), the AC50 in assay [1] was 34.8 µM (active); in [2], 39.7 µM (active). Also, the outcome in assay [3], in assay [4], in assay [5], in assay [6], in assay [7] and in assay [8] was inactive. Also, the call in assay [9] and in [10] was inactive.

With `COP(=O)(OC)C(O)C(Cl)(Cl)Cl` (centres undefined), the AC50 in assay [1] was 16.1 µM (active); in assay [2] it was 41.5 µM (active). For the same compound, the result in assay [3], in assay [4], in assay [5], in [6], in assay [7] and in assay [8] was inactive. Moreover, the outcome in [9] and in assay [10] was inactive.

With `Cc1ccn2nc(S(=O)(=O)Nc3c(F)cccc3F)nc2n1`, the AC50 in assay [1] is 9.86 µM (active). Besides, the result in assay [2], in assay [3], in assay [4], in assay [5], in [6] and in [7] was inactive. Further, the compound was called inactive in assay [8], in assay [9] and in assay [10].

For the compound `CCOP(=S)(Oc1cnc(C(C)(C)C)nc1)OC(C)C` (centres undefined), the concentration at half-maximal activity (AC50) in assay [1] is 1.84 µM (active); in assay [3], 13.1 µM (active); in assay [5] it was 28.1 µM (active); in [6] it was 23.2 µM (active). In addition, the outcome in [2], in assay [4], in assay [7], in [8], in [9] and in assay [10] was inactive.

With `CN(C)NC(=O)CCC(=O)O`, the call in [1], in assay [2], in [3], in assay [4], in assay [5] and in assay [6] was inactive. In addition, the call in [8], in [9] and in assay [10] was inactive.

On to `FC(F)C(F)(F)OCC(Cn1cncn1)c1ccc(Cl)cc1Cl` (centres undefined), for which the AC50 in [1] was 6.25 µM (active); in assay [2], 44.5 µM (active); in assay [3], 50 µM (active); in assay [6], 13.2 µM (active). The outcome in assay [4], in assay [5], in [8], in [9] and in assay [10] was inactive.

With `CC(C1CC1)C(O)(Cn1cncn1)c1ccc(Cl)cc1` (centres undefined), the AC50 in [1] was 24.8 µM (active). For the same compound, the result in [2], in assay [3], in assay [4], in [5], in assay [6] and in assay [8] was inactive. The compound was classed as inactive in assay [9] and in assay [10].

Consider `CC(COc1ccc(Oc2ccccc2)cc1)Oc1ccccn1` (centres undefined), for which the AC50 in assay [1] was 13.7 µM (active); in [2], 15.1 µM (active); in assay [3], 12.2 µM (active). The result in [4], in assay [5], in assay [6], in assay [7], in [8] and in assay [9] was inactive. The compound was classed as inactive in [10].

Consider `CCc1cccc(CC)c1N(COC)C(=O)CCl`, for which the half-maximal activity concentration (AC50) was 1.15 µM (active) in assay [1] and 7.75 µM (active) in assay [5]. In addition, the outcome in [2], in assay [3], in [4], in assay [6], in assay [7] and in assay [8] was inactive. The outcome in assay [9] and in [10] was inactive.

Take `CNc1cnn(-c2cccc(C(F)(F)F)c2)c(=O)c1Cl`: the AC50 in assay [1] was 20.1 µM (active); in assay [3] it was 27.6 µM (active). Moreover, the compound was called inactive in [2], in assay [4], in [5], in assay [6], in assay [7] and in [8]. The compound was classed as inactive in [9] and in [10].

`CCOC(=O)COc1cc(-c2nn(C)c(OC(F)F)c2Cl)c(F)cc1Cl`: the AC50 in assay [1] is 47.3 µM (active). Further, the compound was classed as inactive in assay [2], in [3], in [4], in assay [5], in assay [6] and in [8]. Also, the outcome in [9] and in assay [10] was inactive.

Turning to `COP(=O)(NC(C)=O)SC` (centres undefined), the AC50 in assay [1] was 30.5 µM (active). For the same compound, the compound was called inactive in [2], in [3], in assay [4], in [5], in assay [6] and in assay [7]. For the same compound, the compound was called inactive in assay [8], in assay [9] and in assay [10].

Take `CC1=NNC(=O)N(/N=C/c2cccnc2)C1`: the call in assay [1], in assay [2], in assay [3], in assay [4], in [5] and in [6] was inactive. The call in assay [8], in assay [9] and in assay [10] was inactive.

Turning to `CSC1=N[C@@](C)(c2ccccc2)C(=O)N1Nc1ccccc1`, the concentration at half-maximal activity (AC50) in [1] is 7.44 µM (active); in [2] it was 19.2 µM (active). Besides, the call in assay [3], in assay [4], in [5], in [6], in [7] and in assay [8] was inactive. Further, the compound was classed as inactive in assay [9] and in assay [10].

For the compound `CCCCSP(=O)(SCCCC)SCCCC`, the half-maximal activity concentration (AC50) was 12.9 µM (active) in assay [1]; 11.7 µM (active) in assay [2]; 76.7 µM (active) in assay [4]; 50 µM (active) in [5]; 20.1 µM (active) in assay [6]; 50 µM (active) in assay [7]. For the same compound, the figures for the AC50 in [8] and in assay [10] were 80.2 µM (active) and 13 µM (active), respectively. For the same compound, the compound was classed as inactive in [3] and in [9].

With `CC(=NC#N)N(C)Cc1ccc(Cl)nc1`, the AC50 in assay [1] is 64.9 µM (active). Moreover, the result in assay [2], in [3], in assay [4], in assay [5], in [6] and in assay [8] was inactive. Besides, the call in [9] and in assay [10] was inactive.

As for `Nc1c(Cl)cc([N+](=O)[O-])cc1Cl`, the concentration at half-maximal activity (AC50) in [1] is 44.2 µM (active); in assay [2] it was 34.4 µM (active); in assay [7] it was 75.9 µM (active). Moreover, the call in assay [3], in [4], in [5], in assay [6], in assay [8] and in assay [9] was inactive. The result in assay [10] was inactive.
